Only a selection was taken, and hits are over-represented in it overall.
SF-1 inh: inhibitors of human nuclear receptor SF-1 | inhibition, % at 10 µM | CHO-K1 Gal4-SF-1 LBD luciferase reporter | Q13285 | AID 525 | 65,000 compounds, 0.55% hits;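 active = inhibition above the mean inhibition of all tested compounds plus 3 SD, cut at about 48% in these data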;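 also: 0% = SF-1 transfected cells with DMSO and 100% = mock-transfected cells lacking SF-1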
Target sequence (Q13285 whole entry, looked up, the tested form may be a part): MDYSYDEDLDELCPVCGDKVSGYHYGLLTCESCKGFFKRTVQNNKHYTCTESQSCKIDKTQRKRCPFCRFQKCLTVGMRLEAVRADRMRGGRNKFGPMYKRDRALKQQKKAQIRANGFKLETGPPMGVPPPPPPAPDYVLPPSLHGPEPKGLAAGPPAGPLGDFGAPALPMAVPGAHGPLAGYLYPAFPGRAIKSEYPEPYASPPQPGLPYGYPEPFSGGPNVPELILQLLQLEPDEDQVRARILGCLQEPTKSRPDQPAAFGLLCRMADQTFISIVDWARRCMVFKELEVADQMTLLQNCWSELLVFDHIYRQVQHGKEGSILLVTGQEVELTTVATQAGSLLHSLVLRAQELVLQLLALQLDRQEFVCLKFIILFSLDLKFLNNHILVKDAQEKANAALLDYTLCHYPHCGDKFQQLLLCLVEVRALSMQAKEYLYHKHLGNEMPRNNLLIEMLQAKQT
Starred values were filed as active, the others as inactive.

SMILES	SF-1 inh
CC(C(=O)NC1CCCC1)N(Cc1ccc2c(c1)OCO2)C(=O)c1snc(C(N)=O)c1N (stereo not drawn)	5
COc1ccc(-n2ccnc2SCC(=O)NCc2ccc3c(c2)OCO3)cc1	-6
COc1cccc(-c2nc(-c3ccccn3)no2)c1OC	-50
CC(=O)c1cccc(NC(=O)N2CCCC2C(=O)Nc2c(C)cccc2C)c1 (stereo not drawn)	23
COCCN(CC(=O)Nc1ccc(F)cc1)S(=O)(=O)c1ccc(S(=O)(=O)N2CCCC2)cc1	3
CCOC(=O)N1CCC(NC(=O)C2CCN(Cc3nc(-c4ccc(CC)cc4)oc3C)CC2)CC1	16
N#Cc1c(NC(=O)CN2CCN(S(=O)(=O)c3ccc4c(c3)OCCO4)CC2)sc2c1CCC2	4
O=C(Cn1nnc(-c2ccccc2)n1)OCc1csc(-c2ccccc2)n1	-19
COc1ccc(C)cc1NC(=O)C1CCCN(S(=O)(=O)c2c(C)noc2/C=C/N(C)C)C1 (stereo not drawn)	6
Cc1ccc2c(c1)c1ncnc(N3CCC4(CC3)OCCO4)c1n2C	-67
CC(=O)c1ccc(N2CCN(c3ccc(C(F)(F)F)cn3)CC2)cc1	58*
CCOC(=O)N1CCC(NC(=O)c2cnn3cccnc23)CC1	-16
COC(=O)C1C(O)=C(C=NCC(C)N=CC2=C(O)C(C(=O)OC)C(C)(C)CC2=O)C(=O)CC1(C)C (stereo not drawn)	-4
O=C(Cn1cc2c(n1)CCCC2)Nc1cc(-c2cccc(Cl)c2)no1	-9
CCOCC(=O)Nc1ccc(S(=O)(=O)NCCc2ccccc2)cc1	1
O=C(OCc1nc2ccccc2s1)C1CCN(C2=NS(=O)(=O)c3ccccc32)CC1	-53
C=CCn1c(C)cc(C(=O)CSc2nnc(NCc3ccccc3)s2)c1C	-59
Cc1csc(SCC(=O)c2cc(C)n(Cc3cccs3)c2C)n1	60*
CC(=O)C1=C(O)C(=O)N(CCc2c[nH]c3ccccc23)C1c1ccco1 (stereo not drawn)	-3
Clc1ccc(OCc2nc(-c3ccncc3)no2)c(Cl)c1	-86
Cc1ccc(-c2cn3nc(C)c(C)nc3n2)cc1	79*
CC(C)COC(=O)N(C)c1ccc(C(O)(C(F)(F)F)C(F)(F)F)cc1	-12
CCn1c(=NC(=O)CN2C(=O)CCC2=O)sc2c(C)cc(C)cc21	34
Clc1ccc(OCCN2CCN(c3ncnc4sccc34)CC2)cc1	90*
Cn1c(SCc2ccc(F)cc2)nnc1-c1cccs1	-51
SMILES	SF-1 inh
c1ccc(/N=C2\N=C(Nc3ccccn3)c3ccccc32)nc1	86*
COc1ccc(OC)c(NC(=O)CSc2nnc(CNc3ccc(F)cc3)o2)c1	-10
O=C(c1ccc(NC2=NC3CS(=O)(=O)CC3S2)cc1)N1CCc2ccccc2C1 (stereo not drawn)	2
COc1cc(C2C(C#N)=C(N)Oc3cc(N)ccc32)cc(OC)c1OC (stereo not drawn)	63*
O=C(CSc1nnnn1C1CC2CCC1C2)Nc1ccnc2ccccc12 (stereo not drawn)	76*
Cc1cc(N2CCN(C(=O)c3ccco3)CC2)n2nc(-c3cccc(Cl)c3)cc2n1	12
COc1cccc(C(=O)N2CCN=C2SCc2cccnc2)c1OC	-1
Cc1cc2c(cc1C)NC1(C(=O)Nc3ccccc31)C1=C(CC(C)(C)CC1=O)N2 (stereo not drawn)	-16
COc1ccc([C@@H]2Sc3ccccc3N(CCN(C)C)C(=O)[C@@H]2OC(C)=O)cc1	-6
Cn1c(=O)c2c(nc(NC(Cc3ccccc3)C(=O)O)n2Cc2ccccc2)n(C)c1=O (stereo not drawn)	9
NC(=O)CS(=O)(=O)c1nc2ccccc2n1Cc1ccccc1F	10
Cc1ccccc1NS(=O)(=O)c1ccc(OCC(=O)N2CCCC2)cc1	-9
CN=Cc1cc(-c2ccccc2)sc1O	-56
CC12CCC(C(=O)N3CCN(C(=O)C45CCC(C)(C(=O)O4)C5(C)C)CC3)(OC1=O)C2(C)C	-7
C/C=C/c1ccc(OC)c(OC(C)=O)c1	7
CN(C)c1oc(-c2ccc(OCc3ccccc3)cc2)nc1C#N	-61
CCOC(=O)c1c(C)[nH]c(C(=O)C(C)OC(=O)c2cccc(OCc3c(C)noc3C)c2)c1C (stereo not drawn)	81*
CCOC(=O)c1ccc(NC(=O)CSCc2ccco2)cc1	-5
COc1ccc(-n2nnnc2SCC(=O)c2cc3ccccc3o2)cc1	-2
COc1ccc(-c2cc(C(=O)O)c(C)o2)cc1OC	51*
CCOC(=O)N1CCC(Nc2nc3ccccc3nc2NS(=O)(=O)c2ccc(Cl)cc2)CC1	-54
CCOC(=O)c1ccc(N2CC(O)=C(c3nc4ccccc4c(=O)[nH]3)C2=N)cc1	0
COC(=O)C1=C(N)N(c2ccc(F)cc2)C2=C(C(=O)CCC2)C1c1ccc2c(c1)OCO2 (stereo not drawn)	13
CCCn1c(NC(=O)C2CCN(S(=O)(=O)c3cccs3)CC2)nc2ccccc21	20
CCOc1cccc(C(=O)Nc2nnc(-c3ccco3)s2)c1	-11
SMILES	SF-1 inh
O=S(=O)(NCCc1cn2ccccc2n1)c1cccs1	-18
Clc1ccc(-n2ncc3c(NCc4cccs4)ncnc32)cc1	-74
CCOC(=O)c1c(C)c(C(=O)Nc2ccc(N(C)C)cc2)c(C)n1CC	-72
Cc1cccc(OCC(O)CN2CCN(C3CCCCC3)CC2)c1 (stereo not drawn)	-36
COc1ccc(-c2nc(N3CCOCC3)nc3nn4c(C)c(CCC(=O)O)c(C)nc4c23)cc1	4
COc1ccc(N=c2scc(-c3ccc(S(=O)(=O)N4CCOCC4)cc3)n2CCCO)cc1	64*
O=C(Nc1cccc(-c2nnc(-c3ccccc3)o2)c1)c1ccc(Br)o1	-67
CCCCOC(=O)c1[nH]c2c(c1C)C(=O)CC(c1cc(OC)c(OC)c(OC)c1)C2 (stereo not drawn)	54*
COCCn1c(C)cc(C(=O)COC(=O)c2n[nH]c3ccccc23)c1C	67*
COC(=O)c1oc2ccc(Br)cc2c1NC(=O)c1ccccc1	12
CCOC(=O)c1sc(NC(=O)C2CC2)nc1C	-8
O=C(CN1CCOCC1)N(c1ccccc1)c1ccc2ccccc2c1	7
Cn1c(NC(=O)c2ccccc2F)cc(=O)n(C)c1=O	-17
COc1cc(OC)cc(-c2cc3nc(C)c(CCC(=O)O)c(C)n3n2)c1	79*
Cc1cc(NC(=O)c2noc3c2CCCCC3)no1	-39
Cc1ccc(-c2nc(CS(=O)(=O)CC(=O)N3CC(C)CC(C)C3)c(C)o2)cc1 (stereo not drawn)	0
COC(=O)c1ccc(C(=O)OC)c(NS(C)(=O)=O)c1	9
CC(=O)Nc1ccc(-n2c(C)c(C(C)=O)c(C(C)=O)c2C)cc1	16
CCc1nc(NCc2ccccn2)c2oc3ccccc3c2n1	14
CCCCOc1ccccc1NC(=O)Cn1c(-c2nonc2N)nc2ccccc21	67*
O=C(COc1ccc(Cl)cc1Cl)Nc1ccccn1	-19
O=C(Nc1cccc2ccccc12)c1cnccn1	-63
CCOC(=O)c1cnc(-n2nc(C)cc2C)nc1Nc1ccc2c(c1)OCO2	6
c1ccc(-c2noc(-c3ccc4ccccc4c3)n2)cc1	50*
COCCNC(=O)CSCc1nc(-c2ccc(SC)cc2)oc1C	90*
SMILES	SF-1 inh
Cn1cccc1C(=O)NC(=O)CSc1nc2ccccc2s1	0
Nc1nc(-c2ccc3c(c2)OCCO3)cs1	-64
CCOc1ccc2[nH]c(=O)c(CN(CCO)C(=O)c3ccc(F)cc3)cc2c1	-10
COc1ccc2cc(CCNC(=O)C3CC3)c(=O)[nH]c2c1	-5
CCOC(=O)C1CCCN(C(=O)CCCOc2cc(=O)n(C)c3ccccc23)C1 (stereo not drawn)	14
C[N+]12CCC(CC1)C(OC(=O)C(O)(c1ccccc1)c1ccccc1)C2 (stereo not drawn)	-15
COc1ccc(-c2nnc(NC(=O)c3ccc(S(=O)(=O)N4COCC4(C)C)cc3)o2)cc1	50*
O=C(Nc1ccc(S(=O)(=O)N2CCOCC2)cc1)c1cccs1	-1
CC(=O)c1sc(Nc2nc3ccc(F)cc3s2)nc1C	-53
CCCSc1nnc(Cn2c(=O)sc3ccccc32)n1-c1ccccc1	-4
CN(C)c1ccc(N/C=C/C(=O)c2ccccc2)cc1	66*
CSC1=C(C#N)C(C)C2=C(CC(C)(C)CC2=O)N1 (stereo not drawn)	-3
COc1cc(C(=O)Oc2c(CN3CCOCC3)cc(Cl)c3cccnc23)cc(OC)c1OC	55*
Cc1ccnc(NC(=O)CCCOc2cc(=O)n(C)c3ccccc23)c1	59*
CCOC(=O)c1[nH]nc(N)c1NC(=O)c1ccc(Cl)cc1Cl	-27

Screening results deposited in PubChem BioAssay by The Scripps Research Institute Molecular Screening Center.
